High-throughput results deposited in PubChem by National Center for Advancing Translational Sciences (NCATS).
The list is not random: actives were taken first. Their share in the collection is about 7.5%.
FLuc modulator = qHTS profiling assay for firefly luciferase inhibitor/activator using purifed enzyme and Km concentrations of substrates (counterscreen for miR-21 project) | Luciferin 4-monooxygenase (Photinus pyralis), P08659 | purified FLuc, Km substrates, luminescence inhibition | Potency, µM (doses to about 57.5 µM), most hits filed as inhibitors | 360,000 compounds, 6.9% hits | AID 588342, 2011; also: nearly all actives have a fitted effect of over 55% in size
Target sequence (P08659 whole entry, looked up): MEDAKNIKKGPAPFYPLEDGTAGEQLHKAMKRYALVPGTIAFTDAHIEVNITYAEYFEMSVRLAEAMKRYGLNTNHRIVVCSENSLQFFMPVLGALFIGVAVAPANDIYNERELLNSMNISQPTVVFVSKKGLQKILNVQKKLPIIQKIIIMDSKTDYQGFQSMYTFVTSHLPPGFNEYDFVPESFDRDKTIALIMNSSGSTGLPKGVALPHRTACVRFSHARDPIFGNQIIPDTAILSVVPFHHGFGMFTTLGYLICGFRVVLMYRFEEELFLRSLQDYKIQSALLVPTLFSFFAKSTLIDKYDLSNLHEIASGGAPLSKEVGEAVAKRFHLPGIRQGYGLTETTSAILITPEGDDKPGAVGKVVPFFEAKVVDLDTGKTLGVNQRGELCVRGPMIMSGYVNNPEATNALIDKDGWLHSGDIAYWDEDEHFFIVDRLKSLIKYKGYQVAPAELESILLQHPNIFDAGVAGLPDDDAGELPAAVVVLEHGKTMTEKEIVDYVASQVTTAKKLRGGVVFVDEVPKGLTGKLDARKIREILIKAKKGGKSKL
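Biochemical qHTS of compounds, final roughly 60 µM downward over six points, against 10 nM purified firefly luciferase using Km concentrations of substrates (10 uM D-luciferin, 10 uM ATP) in Tris acetate pH 7.5 buffer; luminescence output.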
Rab9 promoter act = qHTS Assay for Rab9 Promoter Activators; Huh7 Rab9 promoter-luciferase reporter, luminescence, 24 h; Potency, µM (top dose mostly 9.22 µM), hits mostly activators; 320,000 compounds, 2.8% hits; also: nearly all actives have a fitted effect of over 60% in size
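Rab9 promoter-driven luciferase in stably transfected Huh7 cells; 1500 cells/well rested 2 h, exposed to compound in DMSO for 24 h at 37 °C, 5% CO2. Luminescence read 10 min after adding luciferase reagent at ambient temperature.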
NPC1 prom act = qHTS Assay for NPC1 Promoter Activators | AID 485313, 2010 | 320,000 compounds, 2.4% hits | Huh7 NPC1 promoter luciferase reporter, 24 h | Potency, µM (top dose mostly 9.22 µM), hits mostly activators; also: nearly all actives have a fitted effect of over 60% in size
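Huh7 cells stably carrying NPC1 promoter–luciferase, plated in Opti-MEM with 10% FBS for 2 h, were exposed to compound in DMSO for 24 h at 37 °C; luciferase reagent was added for 10 min and luminescence read.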
ELG1 genotox = qHTS screen for small molecules that induce genotoxicity in human embryonic kidney (HEK293T) cells expressing luciferase-tagged ELG1; HEK293T ELG1-luciferase reporter, luminescence, 16 h; Potency, µM (series often up to 46 µM), usual class: activators; 330,000 compounds, 1.3% hits; AID 504466, 2011; also: nearly all actives have a fitted effect of over 60% in size
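Genotoxicity was scored as increased ELG1-luciferase reporter signal, measured by ONE-Glo luminescence (30 min, room temperature). Compound or vehicle exposure of the HEK293T reporter cells lasted 16 hr at 37°C.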
SMN2 splice enh = qHTS Assay for Enhancers of SMN2 Splice Variant Expression | 210,000 compounds, 2.8% hits | Potency, µM (titrated, usually from 46.1 µM), most hits filed as activators | AID 1458, 2008 | HEK293 SMN2-luciferase splicing reporter, luminescence, 30-36 h; also: nearly all actives have a fitted effect of over 55% in size
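qHTS luciferase splicing reporter: luminescence rises when SMN2 exon 7 is included in transfected HEK293 cells. Compound exposure lasted 30-36 h at 37C, with 4.5 mM final sodium butyrate as control, followed by a ONE-Glo read.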
Hits are given with their value; i = inactive; ? = inconclusive; nt = not tested or not shown; [ ] = another dose, or the depositor's remark. Calls follow the shape of the dose curve; as a rule, active = well fitted curve in the direction sought with a large enough effect; inconclusive = small, poorly fitted or top-dose-only effect, or another doubt; inactive = no such curve, though single readings can be large; an effect the other way counts as inactive or inconclusive.

SMILES	FLuc modulator	Rab9 promoter act	NPC1 prom act	ELG1 genotox	SMN2 splice enh
COCCn1c(C)cc(C(=O)COC(=O)Cc2n[nH]c(=O)c3ccccc23)c1C	24µM	?	i	i	nt
Cc1nc2sc3c(c2c(=O)n1N)CCC3	i	i	i	i	i
O=C(NC(=S)Nc1ccccc1O)c1ccc(Cl)cc1Cl	19µM	?	?	?	i
Cc1c(C(=O)NCc2ccc(Cl)cc2)sc2nc3n(c(=O)c12)CCC3	i	nt	nt	nt	nt
Cc1cc(NC(=O)c2ccc(Cl)cc2)no1	7.57µM	3.16µM	?	8.2µM	11.2µM
Cc1cccc(C)c1-n1cccc1/C=C1/C(=N)N2C(=NC1=O)SN=C2S(C)(=O)=O	24µM	i	i	i	i
Cc1ccc2c(CC(=O)Nc3c(C(=O)c4ccc(C)c(F)c4)oc4ccccc34)coc2c1	i	nt	nt	nt	i
Cc1cc(C)c2nc(-c3ccccn3)cc(C(=O)NCc3cc(C)n(C)n3)c2c1	i	i	i	?	i
O=C(c1ccco1)N1CCN(Cc2cc(=O)c(OCc3ccccc3F)co2)CC1	i	i	i	i	nt
O=C(c1cc2ccccc2oc1=O)N(Cc1ccccc1F)C1CCS(=O)(=O)C1 (stereo not drawn)	17µM	?	i	?	nt
Cc1nnc(N2CCC(C(=O)NC(C)C)CC2)c2nn(-c3ccc(Cl)cc3)c(C)c12	i	nt	nt	nt	nt
O=C(/C=C/c1ccc(OC2CSC2)cc1)c1ccc(Cl)cc1	10.7µM	i	i	i	i
O=C(Cc1cccs1)N1CCN=C1SCc1ccc(Br)cc1	i	i	i	i	i
Cc1occc1C(=O)N/N=C/c1ccccc1[N+](=O)[O-]	9.5µM	4µM	3.2µM	?	nt
C=CCNC(=O)c1ccc(-n2cccc2)cc1	?	?	i	i	i
Cc1nn2c(-c3ccco3)ccnc2c1-c1ccc(F)cc1	?	nt	nt	nt	i
COc1cc(OC)cc(C(=O)NNC(=O)CCC(=O)c2cc(C)sc2C)c1	nt	nt	nt	i	nt
CS(=O)(=O)n1nc(OC(=O)c2cccc3ccccc23)cc1N	17µM	i	i	i	i
C/C(=N\Nc1nc2ccccc2[nH]1)c1ccc2c(c1)OCCO2	6µM	i	i	i	nt
CCCOc1ccccc1C(=O)Nc1ccc(-c2nc3ccc(C)cc3s2)cc1	4.8µM	nt	nt	nt	13µM
O=c1ccc2cc(S(=O)(=O)N3CCOCC3)ccc2o1	i	i	i	i	7.94µM
Cc1c(F)cccc1NC(=O)c1ccc2c(c1)CCN2S(C)(=O)=O	i	i	i	i	nt
O=C(COC(=O)c1ccco1)Nc1ccccc1	?	i	i	i	i
COc1ccc(-c2c(C)c3ccc(OCC(C)=O)cc3oc2=O)cc1	24µM	2.2µM	2.8µM	i	?
Cc1ccc(-n2c(C)cc(C(=O)COC(=O)c3c(C)noc3C)c2C)cc1	3.4µM	?	?	i	i
SMILES	FLuc modulator	Rab9 promoter act	NPC1 prom act	ELG1 genotox	SMN2 splice enh
O=[N+]([O-])c1cccc(-c2noc(-c3ccco3)n2)c1	9.5µM	2.5µM	3.5µM	?	nt
O=C1c2ccccc2C(=O)C1c1ccc(Br)cc1	6µM	i[1.84 µM]	?	?	nt
Cc1ccc(C(=O)/C=C/NNC(=O)c2ccccc2O)cc1	26.9µM	i	i	i	nt
Cc1cc(Br)c(NC(=O)c2c(-c3c(Cl)cccc3Cl)noc2C)c(Br)c1	i	i	i	i	nt
C/C(=N\NC(=O)CNC(=O)c1ccccc1F)c1ccco1	i	i	i	i	nt
O=C(CSc1nnc(-c2ccccc2)o1)N1CCCC1	?	?	?	i	nt
CCOC(=O)N1CCC(N2C(=O)c3ccccc3C2Nc2c(C)cccc2C)CC1 (stereo not drawn)	i	i	i	i	i
Nc1ccc(-n2ccnc2)cc1	i	i	i	i	i
CCOc1ccc(-c2[nH]ncc2-c2ccccc2)c(O)c1	i	i	i	i	nt
Cc1cccnc1NC(=O)c1sc2ccccc2c1Cl	2.69µM	2.51µM	1.41µM	3.66µM	nt
COc1ccc(C(=O)COC(=O)c2ccc3c(c2)OCCO3)c(OC)c1	12µM	i	i	i	nt
CC(C)(CNC(=O)c1ccc(Br)o1)N1CCOCC1	i	i	i	i	nt
COc1ccccc1/C=C/C=N/n1c(-c2ccc(C)cc2)n[nH]c1=S	?	i	i	i	i
Brc1ccc(-c2noc(-c3ccccn3)n2)o1	2.7µM	0.45µM	0.56µM	?	nt
CCCC(=O)Nc1ccccc1NC(=O)c1ccc(OCC)cc1	i	i	i	i	i
COc1cc2[nH]c(=O)n(Cc3ccc(C(=O)N4CCN(c5cccc(C)c5C)CC4)cc3)c(=O)c2cc1OC	i	nt	nt	nt	i
COC(=O)[C@@]1(Cc2ccc(OC)cc2)[C@H]2c3cc(C(=O)N4CCCC4)n(CCc4c[nH]c5ccc(O)cc45)c3C[C@H]2CN1C(=O)c1ccccc1	i	i	i	i	i
COc1ccc(C(C)(C)NC(=O)C2CCC(=O)N(C3CC3)C2)cc1OC (stereo not drawn)	i	i	i	i	nt
Cc1ccc(COc2ccc(Br)cc2/C=N/O)cc1	13.5µM	?	?	?	i
Cc1ccc(S(=O)(=O)C(CNC(=O)COc2ccccc2)c2cccs2)cc1 (stereo not drawn)	i	nt	nt	nt	nt
O=C1C2CC=CCC2C(=O)N1Cc1nnc(-c2ccc(Cl)cc2)o1 (stereo not drawn)	19µM	?	i	?	i
CC1(C)CC(=O)C=C(c2cccc(O)c2)C1	i	i	i	i	nt
Nn1c(SCC(=O)Nc2cccc(F)c2)nnc1C1CCCCC1	i	i	i	i	i
CCCC(=O)Nc1sc2c(c1C#N)CCCCC2	9.5µM	2.8µM	3.2µM	?	11µM
CCN(c1ccccc1C)S(=O)(=O)c1nnc(NC(=O)c2ccc(OC)c(OC)c2)s1	i	nt	nt	nt	nt
SMILES	FLuc modulator	Rab9 promoter act	NPC1 prom act	ELG1 genotox	SMN2 splice enh
Cc1ccc(Cl)cc1NC(=O)c1cc2c(=O)n3cccc(C)c3nc2n1C	i	nt	nt	nt	nt
CCc1c(O)nc(SCC(=O)Nc2nc3ccccc3s2)n(-c2ccc(C)cc2)c1=O	21µM	i	i	i	nt
O=C(c1ccc(-c2ccc(Cl)cc2Cl)o1)N1CCOCC1	8.5µM	3.2µM	3.2µM	?	22µM
CN1CCCN(C(=O)c2cc3c(s2)CCCC3)CC1	i	i	i	i	nt
Nc1ccc(C(=O)OCC(=O)c2cccc([N+](=O)[O-])c2)cc1	24µM	i	i	i	i
COC(=O)c1c(NC(=O)c2cnccn2)sc2c1CCC2	i	i	i	i	?
COc1ccc(-c2cc(C(=O)NC3=NCCS3)c3ccccc3n2)cc1OC	9.5µM	?	i	i	i
COc1cc(/C=C/C(=O)c2c(O)cc(C)oc2=O)cc(OC)c1O	i	i	i	i	i
COc1ccc(OCCCC(=O)Nc2ccc3c(c2)OCCO3)cc1	i	i	i	i	?
Cc1nnnn1CC(=O)Nc1cccc([N+](=O)[O-])c1	i	i	i	i	i
